Assay results reported in PubChem BioAssay (NCATS).
Inconclusive results are not listed. Calls of active or inactive are those of the source. Calls follow the shape of the dose curve; as a rule, active = well fitted curve in the direction sought with a large enough effect; inconclusive = small, poorly fitted or top-dose-only effect, or another doubt; inactive = no such curve, though single readings can be large; an effect the other way counts as inactive or inconclusive.

Key:
[1] = target: Glutathione peroxidase 1 (Homo sapiens) (UniProt P07203); experiment: Primary qHTS Assay for Inhibitors of Recombinant Selenoprotein Glutathione Peroxidase 1 (GPX1) (AID 1845191); also: nearly all actives have a fitted effect of over 65% in size; as to activity, negative = inhibition: % is scaled to controls: 0 for no effect and ±100 for the full control effect
Glutathione peroxidase 1 (Homo sapiens), sequence (P07203 whole entry, looked up): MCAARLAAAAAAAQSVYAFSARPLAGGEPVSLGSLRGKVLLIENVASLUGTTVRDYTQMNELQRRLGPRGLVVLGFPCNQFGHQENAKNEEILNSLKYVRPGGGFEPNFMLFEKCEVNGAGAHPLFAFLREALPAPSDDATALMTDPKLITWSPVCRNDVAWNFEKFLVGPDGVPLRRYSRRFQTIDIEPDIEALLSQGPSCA
Procedure, shortened: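 GR-coupled readout: NADPH consumption tracked by fluorescence, ex 340/em 450 nm, at t=0 and after 15 min at RT. Final mix 10 nM GPX1, 1 mM GSH, 0.5 mM CHP, 0.5 mM NADPH, 100 nM GR, 0.01% BSA, following 30 min enzyme–compound preincubation.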

[2] = target: Phospholipid hydroperoxide glutathione peroxidase GPX4 (Homo sapiens) (UniProt P36969); experiment: Primary qHTS Assay for Inhibitors of Recombinant Selenoprotein Glutathione Peroxidase 4 (GPX4) (AID 1845192); also: nearly all actives have a fitted effect of over 65% in size; as to activity change, negative = inhibition: series mostly up to about 50 µM; % is scaled to controls: 0 for no effect and ±100 for the full control effect
Phospholipid hydroperoxide glutathione peroxidase GPX4 (Homo sapiens), sequence (P36969 whole entry, looked up): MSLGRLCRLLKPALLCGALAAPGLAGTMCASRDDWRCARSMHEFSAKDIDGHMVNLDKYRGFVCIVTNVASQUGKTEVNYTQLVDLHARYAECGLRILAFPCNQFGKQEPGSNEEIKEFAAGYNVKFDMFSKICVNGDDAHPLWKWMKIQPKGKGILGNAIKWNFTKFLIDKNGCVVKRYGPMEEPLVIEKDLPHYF
Procedure, shortened: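 Steps: GPX4 plus compound, 30 min RT; add GR/GSH/NADPH master mix; start with cumene hydroperoxide; read 340/450 nm fluorescence at 0 and 15 min. Finals were 200 nM GPX4, 1 mM GSH, 0.5 mM CHP, 0.5 mM NADPH, 100 nM GR.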

[3] = target: Luciferin 4-monooxygenase (Photinus pyralis) (UniProt P08659); experiment: Primary firefly luciferase (FLuc) qHTS assay for identification of artifact compounds. (AID 1845220); also: nearly all actives have a fitted effect of over 60% in size;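 as to activity change, negative = inhibition: series mostly up to about 54 µM; plate controls were DMSO vehicle for no effect and no enzyme for full effect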
Procedure, shortened: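 Enzymatic FLuc inhibition assay: compounds pre-exposed to luciferin/ATP (10 uM each) for 15 min, then purified P. pyralis enzyme at 10 nM added. Read-out: luminescence at 5 min.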

[4] = Primary fluorescence-based thiol-reactive (MSTI) qHTS assay for identification of artifact compounds. (AID 1845221); also: nearly all actives have a fitted effect of over 65% in size; also: potency is read from the fitted curve at half-maximal effect;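 as to activity change, negative = thiol reactive: series mostly up to about 54 µM; thiol-reactive compounds lower the probe fluorescence signal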
Procedure, shortened: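 Probe: MSTI 4 uM, PBS pH 7.4, 2% DMSO. Incubation 1 h, RT, light-protected. Readout fluorescence 525/598 nm.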

[5] = tested on: Nanoluciferase (engineered Oplophorus gracilirostris luciferase); experiment: Primary Nanoluciferase (NLuc) qHTS assay for identification of artifact compounds. (AID 1845222);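 also: NLuc secreted into diluted conditioned medium of S16 cells; series mostly up to about 54 µM; 0% = DMSO and -100% = no enzyme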
Procedure, shortened: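 S16 cell supernatant NLuc, 1:55; cpds qHTS; 15 min RT dark; Nano-Glo substrate 1:100, 5 min; luminescence; Hill fit of % inhibition.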

O=C(O)Cc1nn(Cc2nc3cc(C(F)(F)F)ccc3s2)c(=O)c2nccnc12
inactive: Potency [1] | Potency [2] | Potency [3] | Potency [4] | Potency [5]

CC1OC(OC2C(O)C(C(=O)O)OC(OC3CCC4(C)C(CCC5(C)C4C=CC4=C6CC(C)(C)CC(O)C6(C)CCC45C)C3(C)C)C2OC2OCC(O)C(O)C2O)C(O)C(O)C1O (stereo not given)
inactive: Potency [1] | Potency [2] | outcome [3] inactive [at 11.6 µM] | activity change, negative = thiol reactive [4] 161% [at 11.5 µM] | activity, negative = inhibition [5] -10.9% [at 11.6 µM]

C=C(C)[C@@H](C)[C@H]1O[C@]23C[C@]4(CO2)C(CCC2[C@@]5(C)CC[C@H](O[C@@H]6OC[C@H](O)[C@H](O[C@@H]7O[C@H](CO)[C@@H](O)[C@H](O)[C@H]7O)[C@H]6O[C@@H]6O[C@@H](CO)[C@H](O)[C@H]6O)C(C)(C)C5CC[C@]24C)C3[C@@](C)(O)[C@@H]1OC(C)=O (stereo not given in full)
inactive: Potency [1] | Potency [2] | activity change, negative = inhibition [3] 4.34% [at 11.6 µM] | activity change, negative = thiol reactive [4] 6.68% [at 11.5 µM] | activity, negative = inhibition [5] 4.88% [at 11.6 µM]

COC1(CC(C)C)NC(=O)C(O)(Cc2ccccc2)NC1=O (stereo not given)
inactive: Potency [1] | Potency [2] | Potency [3] | Potency [4] | Potency [5]

NCCCC[C@H](NC(=O)[C@@H]1Cc2ccccc2CN1C(=O)CCC(=O)c1ccccc1)C(=O)NCC(c1ccccc1)c1ccccc1
inactive: Potency [1] | Potency [2] | Potency [3] | Potency [4] | Potency [5]

COC(=O)C1=C[C@@H](O)[C@@H](O)[C@H](O[C@@H]2O[C@H](COC(=O)/C=C/c3ccccc3)[C@@H](O)[C@H](O)[C@H]2O)C1
inactive: Potency [1] | Potency [2] | Potency [3] | Potency [4] | Potency [5]

C[C@@H]1CCC2C(C)(C)[C@H](O)CC[C@]2(C)[C@@]12Cc1c(O)cc3c(c1O2)CN(CCO)C3=O (stereo not given in full)
inactive: Potency [1] | Potency [2] | Potency [3] | Potency [4] | Potency [5]

C(#Cc1cccc(CN2CCOCC2)c1)CCN1CCCCC1
inactive: Potency [1] | Potency [2] | Potency [3] | Potency [4] | Potency [5]

CC(=C/C(=O)O)/C=C/[C@]1(O)[C@@]2(C)CO[C@]1(C)C[C@H](O[C@@H]1O[C@H](CO)[C@@H](O)[C@H](O)[C@H]1O)C2
active: Potency [4] 9.22 µM
inactive: Potency [1] | Potency [2] | Potency [3] | Potency [5]

CC(=O)OCC(=O)O[C@@H]1[C@H]2[C@@H](OC(=O)c3ccccc3)[C@@H](C)C[C@]2(O)[C@H](OC(C)=O)C2(C)[C@H]3CC(C)(C)C(=O)[C@@H]3CC1(OC(C)=O)[C@@H]2OC(C)=O (stereo not given in full)
inactive: Potency [1] | Potency [2] | Potency [3] | Potency [4] | Potency [5]

O=C(NC[C@H](O)CN1CCc2ccccc2C1)c1cc(NC2COC2)ncn1
inactive: Potency [1] | Potency [2] | Potency [3] | Potency [4] | Potency [5]

CCn1nnnc1NCc1ccc(C(C)C)cc1
inactive: Potency [1] | Potency [2] | Potency [3] | Potency [4] | Potency [5]

COC(=O)C1C(CC(C)=O)C=CC(O)C12Oc1cc(C)cc(O)c1C2=O (stereo not given)
inactive: Potency [1] | Potency [2] | Potency [3] | Potency [5]
active: Potency [4] 5.85 µM

COC(=O)[C@@]1(O)C=CC[C@@H]2[C@@]3(C)C[C@@H](c4ccoc4)OC(=O)[C@H]3CC[C@]21C
inactive: Potency [1] | Potency [2] | Potency [3] | Potency [4] | Potency [5]

C=CC1(C)CC2=CCC3C(C)(C(=O)O)CCCC3(C)C2CC1OC(C)=O (stereo not given)
inactive: Potency [1] | Potency [2] | Potency [3] | Potency [4] | Potency [5]

CC(C)(C)c1cc(CN2CCN(CC(O)c3ccc(Cl)cc3)CC2)cc(C(C)(C)C)c1O (stereo not given)
inactive: Potency [1] | Potency [2] | Potency [3] | Potency [4] | Potency [5]

CC1(C)CC2C3=CCC4C5(C)CCC(OC6OC(C(=O)O)C(O)C(O)C6OC6OC(CO)C(O)C(O)C6OC6OC(CO)C(O)C(O)C6O)C(C)(CO)C5CCC4(C)C3(C)CCC2(C)C(OC2OCC(O)C(OC3OC(CO)C(O)C(O)C3O)C2O)C1O (stereo not given)
inactive: activity, negative = inhibition [1] -11.2% [at 9.52 µM] | activity change, negative = inhibition [2] -2.61% [at 9.73 µM] | activity change, negative = inhibition [3] -3.45% [at 11.6 µM] | activity change, negative = thiol reactive [4] 89.2% [at 11.5 µM] | activity, negative = inhibition [5] 2.9% [at 11.6 µM]

C=C1C(=O)O[C@H]2[C@H]1[C@@H](OC(=O)C(C)CO)C[C@@]1(C)[C@H](O)CCC(=O)[C@H]21 (stereo not given in full)
inactive: Potency [1] | Potency [2] | Potency [3] | Potency [4] | Potency [5]

CCC(NC(=O)CC(NC(=O)C(CO)NC(=O)C(CC)NC(=O)c1ccc[nH]1)c1ccccc1)C(=O)O (stereo not given)
inactive: Potency [1] | Potency [2] | Potency [3] | Potency [4] | Potency [5]
